Screening results from PubChem BioAssay.
TDP1 cell noCPT: qHTS for Inhibitors of human tyrosyl-DNA phosphodiesterase 1 (TDP1): qHTS in cells in absence of CPT | Potency, µM (series often up to 46.2 µM), most hits filed as inhibitors | AID 686978, 2013 | 15% of 420,000 active | DT40 Tdp1-/- hTDP1 cells, no CPT, ATP luminescence, 48 h; also: nearly all actives have a fitted effect of over 55% in size
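Growth of hTDP1-complemented DT40 Tdp1-knockout cells is measured by ATP luminescence after at least 48 hr compound exposure at 37 °C, with DMSO substituting for the 20 nM CPT used in the parallel screen.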
HT1080 IDH1KD tx: kills HT-1080 cells with IDH1 knockdown; Potency, µM (top dose mostly 46.1 µM), usual class: cytotoxic; HT-1080 IDH1 knockdown viability, ATP luminescence, 48 h; 2% of 360,000 active; AID 686971
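Knockdown cells (IDH1KD HT-1080) received compounds 2 h after plating at 750 cells/well and were kept 48 h at 37 °C in 5% FBS RPMI. A CellTiter-Glo luminescence read gave % activity for curve fitting.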
12-LOX inh: ALOX12 (human) lipoxygenase inhibition; P18054; 1.1% of 580,000 active; purified 12hLO, xylenol orange hydroperoxide absorbance; AID 1671190; Potency, µM (top dose mostly 108 µM), hits mostly inhibitors
Target sequence (P18054 whole entry, looked up): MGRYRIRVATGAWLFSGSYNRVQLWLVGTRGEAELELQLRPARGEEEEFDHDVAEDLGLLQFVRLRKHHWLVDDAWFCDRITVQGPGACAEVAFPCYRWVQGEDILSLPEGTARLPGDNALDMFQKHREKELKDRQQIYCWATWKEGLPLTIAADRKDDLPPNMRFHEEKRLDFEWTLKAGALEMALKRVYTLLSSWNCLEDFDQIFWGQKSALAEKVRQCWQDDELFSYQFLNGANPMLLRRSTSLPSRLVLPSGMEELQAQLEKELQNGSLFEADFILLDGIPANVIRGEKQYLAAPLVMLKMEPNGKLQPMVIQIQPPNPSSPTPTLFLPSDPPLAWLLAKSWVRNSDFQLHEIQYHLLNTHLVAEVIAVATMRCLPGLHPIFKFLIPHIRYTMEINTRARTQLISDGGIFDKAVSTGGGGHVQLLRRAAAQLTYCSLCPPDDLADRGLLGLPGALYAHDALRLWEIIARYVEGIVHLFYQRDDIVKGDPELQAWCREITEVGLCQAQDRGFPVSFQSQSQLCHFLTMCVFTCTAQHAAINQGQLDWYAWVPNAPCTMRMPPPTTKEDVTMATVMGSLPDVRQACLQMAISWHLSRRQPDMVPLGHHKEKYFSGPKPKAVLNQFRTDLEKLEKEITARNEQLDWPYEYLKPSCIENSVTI
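Purified human 12hLO at 150 nM in 25 mM Hepes, 0.01% Triton X-100, pH 7.0, preincubated 15 min at room temperature with compound. Reaction started with 40 uM arachidonic acid, 30 min at room temperature. Hydroperoxide measured by Fe-xylenol orange, 573/405 nm absorbance ratio.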
IL1B secr inh: inhibitors of inflammasome signaling (IL-1 beta secretion); THP-1 LPS/ATP IL-1B secretion, AlphaLISA, 16 h; active compounds read low; activity change, % at 57.5 µM; 4.7% of 360,000 active; AID 743279; in the data active = activity change below about -50%; inconclusive = mostly about -30% to -49%
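Secreted IL-1B measured by AlphaLISA bead assay after 16 h compound exposure of THP-1 cells; compounds (final up to 57.5 uM) added 1 h before LPS (250 ng/mL) and ATP (1.25 mM) stimulation; lower signal means less secretion.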
TDP1 cell CPT: DT40-hTDP1 cell growth loss with CPT. chicken DT40 Tdp1-/-;hTDP1 cells + 20 nM CPT, ATP luminescence, 48 h. Potency, µM (doses to about 46.2 µM), most hits filed as inhibitors. 12% of 420,000 active. AID 686979; also: nearly all actives have a fitted effect of over 55% in size
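Chicken DT40 Tdp1-/- cells complemented with human TDP1, 400 cells/well, exposed to compounds plus 20 nM camptothecin for at least 48 h at 37 C; viability read as ATP content by CellTiter-Glo luminescence.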
HT1080-NT tox: kills 2HG-producing HT-1080-NT fibrosarcoma cells; HT-1080-NT fibrosarcoma viability, CellTiter-Glo ATP luminescence, 48 h; Potency, µM (highest dose often 46.1 µM), most hits filed as cytotoxic; 1.6% of 360,000 active;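 also: NT is the 2HG producing partner of a matched IDH1 knockdown line; nearly all actives have a fitted effect of over 55% in size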
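Luminescent CellTiter-Glo readout after 48 hours of compound exposure at 37 degrees C defined viability of HT-1080-NT cells. Activity was normalized to DMSO wells and cell-free media wells; concentration-response curves were fitted and assigned curve classes.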
Numbers stand for hits; – = inactive; ? = inconclusive; · = no result shown; ! = not confirmed by another sample; [ ] = remark or other dose. The entries come from a sample that favours hits as a whole. Unless noted, calls follow the shape of the dose curve; as a rule, active = well fitted curve in the direction sought with a large enough effect; inconclusive = small, poorly fitted or top-dose-only effect, or another doubt; inactive = no such curve, though single readings can be large; an effect the other way counts as inactive or inconclusive.

SMILES | TDP1 cell noCPT | HT1080 IDH1KD tx | 12-LOX inh | IL1B secr inh | TDP1 cell CPT | HT1080-NT tox
COc1ccc(/C=C2\C(=O)NCC(=O)N2Cc2ccccc2)cc1 | 21µM | ? | – | – | 15µM | ?
c1ccc(CCc2nc3nccc(-c4ccsc4)n3n2)cc1 | · | · | – | · | · | ·
CCS(=O)(=O)c1ccc2oc(Nc3ccc(C(C)C)cc3)nc2c1 | 23µM | – | 7.1µM | – | 16µM | –
CN(C)Cc1cc(CC2(NCc3ccc(N(C)C)cc3)COC2)no1 | · | · | – | · | · | ·
COc1cccc(NC(=O)C2CC(=O)N(c3ccc(Br)cc3)C2)c1 (configuration not stated) | – | · | – | · | – | ·
COc1ccc(C(c2nnnn2-c2ccc(OC)cc2)N2CCN(C/C=C/c3ccccc3)CC2)cc1 (configuration not stated) | ? | ? | – | -53 | ? | ?
Cc1ccc(Cn2c(CNC(=O)c3ccccc3Br)nc3cccnc32)cc1 | 16.4µM | · | – | · | ? | ·
CCN1CCN(C2=C(NS(=O)(=O)c3ccc(Br)cc3)C(=O)c3ccccc3C2=O)CC1 | 23.1µM | – | ? | – | 20.6µM | –
COc1ccc(C(CNc2ccc(S(=O)(=O)N3CCN(C)CC3)cc2[N+](=O)[O-])N(C)C)cc1 (configuration not stated) | 21µM | – | – | – | – | –
C=CCNc1nc(N2CCCC2)nc2ccccc12 | 16µM | ? | – | – | 16µM | –
Cc1ccc(CNC(=O)CCC(=O)N2CCSc3ccccc32)cc1 | 23.1µM | · | – | · | ? | ·
O=C(c1ccc(NC(=S)Nc2ccc(Cl)c(Cl)c2)cc1)N1CCCC1 | ? | – | ? | -99 | ? | –
c1ccc(Cc2cc[n+](Cc3ccccn3)cc2)cc1 | 9.2µM | – | – | – | 21µM | –
Cn1c(-c2ccc(F)cc2)cnc1NCc1cc2c(cc1[N+](=O)[O-])OCO2 | 23.1µM | – | ? | -64.1 | ? | –
O=C(CCc1ccccc1)N1CCN(C(=O)CCc2ccccc2)CC1 | – | – | – | – | – | –
Cc1nn(CC(=O)N2c3ccccc3NC(=O)C2(C)C)c(C)c1[N+](=O)[O-] | ? | – | – | – | – | –
O=C(CCNS(=O)(=O)c1cccc2nonc12)N1CCN(c2cccc(Cl)c2)CC1 | 12µM | – | – | – | ? | –
O=C1/C(=C/c2ccc(O)cc2)CCc2ccc([N+](=O)[O-])cc21 | 16.4µM | – | – | ? | ? | –
Cc1no[n+]([O-])c1COc1cccc(/C=N/Nc2nncn2N)c1 | – | – | – | – | ? | –
Cc1nc(C(=O)N2CCC(c3nnc(Cn4cccn4)n3C)CC2)cs1 | · | · | – | · | · | ·
COc1ccc(NC(=O)N2c3ccc(OC)cc3[C@@H](NCc3ccc(C)o3)[C@H](C)[C@H]2c2ccccc2)cc1 | · | · | – | · | · | ·
CCC(=O)Nc1ccc(C(C)CC)cc1 (configuration not stated) | · | · | – | · | · | ·
O=C(NCCNc1ncccn1)NCCNc1ncccn1 | · | · | – | · | · | ·
O=C(Nc1ccc(Br)cc1)C1CCCN(S(=O)(=O)c2cccnc2)C1 (configuration not stated) | 26µM | – | – | – | 23µM | –
O=C(CN1CCN(c2ccc(O)cc2)CC1)NC(c1ccccc1)c1ccccc1 | ? | – | 22µM | – | – | –
SMILES | TDP1 cell noCPT | HT1080 IDH1KD tx | 12-LOX inh | IL1B secr inh | TDP1 cell CPT | HT1080-NT tox
COc1ccc(C=O)cc1C1=CC(=O)C[C@H](c2ccc(Cl)cc2)C1 | ? | ? | – | – | ? | ?
COC(=O)CCCn1c(C)cc(C(=O)CCl)c1C | 10µM | ? | – | -93 | 6.5µM | 21µM
COc1ccc(C(C(=O)NC2CCCC2)N(C(=O)c2ccco2)c2ccccc2OC)cc1 (configuration not stated) | ? | – | – | – | – | –
COc1ccc(C2CCCN2CC(=O)N(C)Cc2ccc(C)cc2)cc1 (configuration not stated) | · | · | – | · | · | ·
CCOc1ccc(CNC(=S)Nc2ccccc2)cc1Cl | ? | – | ? | -79 | ? | –
CC(C)CNC(=O)NC(=O)COC(=O)c1ccccc1Sc1ccc(C(F)(F)F)cc1[N+](=O)[O-] | ? | – | – | – | 29µM | –
Cn1ncc2c(O/N=C(\N)c3ccc(C(F)(F)F)cc3)ncnc21 | 5.2µM | 16µM | – | -70 | 6.5µM | 21µM
CC(C)(C)OC(=O)N1CCC[C@@H]1C(=O)NCc1ccccc1Cl | – | – | – | – | – | –
CNC(=O)c1cccc(NC(=O)C(C)c2ccc3cc(OC)ccc3c2)c1 (configuration not stated) | ? | – | – | – | ? | –
Cc1ccc2c(c1)c(C)cc[n+]2Cc1ccccc1 | 2.91µM | ? | – | – | 2.59µM | –
CSc1ncc(C(=O)Nc2ccc(Cl)cc2)c(C)n1 | ? | – | – | – | – | –
O=C(Cc1ccccc1)NCCC1CCN(C(=O)Nc2ccc(F)cc2F)CC1 | · | · | – | · | · | ·
COc1ccc(NC(=O)c2nc(C(O)c3cccc(O)c3)oc2C)cn1 (configuration not stated) | · | · | – | · | · | ·
COc1ccc(S(=O)(=O)NC2CCCCC2)cc1-n1cnnn1 | 21µM | – | – | – | – | –
COC(=O)c1ccc(/C=C2/SC(=S)N(CCCC(=O)Nc3ccccn3)C2=O)cc1 | 20.6µM | ? | – | – | 20.6µM | –
O=C(CCc1cccnc1)NCCC12CC3CC(CC(C3)C1)C2 | · | · | – | · | · | ·
CC1CC(C)CN(C(=O)CSC2=Nc3ccccc3C3=NC(Cc4c[nH]c5ccccc45)C(=O)N23)C1 (configuration not stated) | 16.4µM | – | · | – | ? | –
COC(=O)[C@]12C[C@H](CC(=O)N3CCOCC3)C(=O)N(Cc3ccco3)C1=C[C@H](COCc1ccccc1)O[C@@H]2C | · | · | – | · | · | ·
CC(C)N1CCC(CC(=O)N2CCCC(c3ccc(C(=O)O)cc3)C2)CC1 (configuration not stated) | · | · | – | · | · | ·
Cc1cccc(NC(=O)CSc2nc3nccnc3c(=O)n2CCc2ccccc2)c1 | · | · | – | · | · | ·
CCN(c1ccccc1)S(=O)(=O)c1cc2c3c(c1)C(C)C(=O)N3CCC2 (configuration not stated) | 16µM | – | ? | – | 18µM | –
O=C(Nc1ccccc1C(F)(F)F)N1CCC2(CC1)Oc1ccccc1C(=O)N2Cc1ccccc1F | 16µM | · | – | · | ? | ·
C=CCNC(=S)/N=c1/ccccn1CCC | 23µM | – | – | – | ? | –
COc1cccc(S(=O)(=O)Nc2ccc3c(c2)[C@H]2C[C@H](CC(=O)N[C@@H](C)c4ccccc4)O[C@H](CO)[C@H]2O3)c1 | 15µM | – | ? | – | ? | –
COc1ccc(Cn2nnc(C(=O)Nc3ccc(F)c(F)c3)c2N)cc1Br | · | · | – | · | · | ·
Cc1ccc(C)c(N2CCN(C(=O)c3cc(S(=O)(=O)N4CCOCC4)cn3C)CC2)c1 | ? | – | – | – | ? | –
CC1CCC(C(C)C)C(OC(=O)CSC2=NCCS2)C1 (configuration not stated) | · | · | – | · | · | ·
COc1ccc2nc3cc(Cl)ccc3c(Nc3ccc(O)c(CN4CCN(C)CC4)c3)c2c1 | 1.5µM | 16µM | ? | -114 | 1.8µM | ?
CCN(CC)S(=O)(=O)c1cc(NC(=S)NC(=O)C2CCCC2)ccc1C | 18µM | – | ? | – | 23µM | –
